The text below walks through data of PubChem BioAssay (EPA / NIEHS).

What is called AC50 is the midpoint of the concentration-response curve, whichever way the signal moves.

Values joined by “and” are separate entries in the source; they are usually repeats but may differ in a detail not shown here. Equal entries are not always repeated. Results filed as inconclusive are left out. A structure can be active in one record and inactive in another. Active and inactive are the calls of the source. How the source made its calls, unless noted: active means hit-call score of the fitted dose curve at least 0.9, where 1 is the maximum; inactive means score below 0.9.

Assay [1] can be described thus: BSK_4H_Eotaxin3: BioMAP Diversity Plus: 4H Assay for Eotaxin 3 Biomarker Activity (AID 2283000).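 On outcome: CCL26 protein level quantified by ELISA in parallel with SRB cytotoxicity check.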 The note with it: primary human endothelial cells (HUVEC); actives raise or lower the signal. In outline: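 ELISA quantitation of CCL26 (Eotaxin-3) protein from chemically dosed human vascular endothelial cells at 24 h; increases and decreases both scored relative to DMSO-treated baseline.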

Assay [2] concerns the target human Peroxisome Proliferator-activated Receptor delta (PPARd), PPARD (gene 5467) (UniProt Q03181). Kind of assay: ATG_PPARd_TRANS: Attagene TRANS-FACTORIAL HepG2 Assay for human Peroxisome Proliferator-activated Receptor delta (PPARd) (AID 2283002; active means hit-call score of the fitted dose curve at least 0.9, where 1 is the maximum). The essentials:
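Cell-based TRANS reporter: HepG2, transient MRTU transfection, 24 h exposure. Readout = reporter mRNA (RT-PCR/CE, 6-FAM). Gain-of-signal fit vs DMSO control.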

Read-out in assay [3]: Intercellular Adhesion Molecule 1 (ICAM1), ICAM1 (gene 3383)
Kind of assay: BSK_3C_ICAM1: BioMAP Diversity Plus: 3C Assay for Intercellular Adhesion Molecule 1 (ICAM1) Biomarker Activity (AID 2283003). The settings on record: primary human endothelial cells (HUVEC); actives raise or lower the signal. The essentials: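 ELISA readout of ICAM1 in human umbilical vein endothelial cells in the 3C system, taken 24 h post-dose. Gain or loss of signal versus DMSO was fitted in both directions, with SRB total-protein staining run in parallel.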

Assay [4] in a line: BSK_3C_Proliferation: Cell Proliferation Assessment in the BioMAP Diversity Plus: 3C Assay (AID 2283006).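 On AC50: potency may reflect either rise or fall in cell number versus DMSO.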 The note with it: primary human endothelial cells (HUVEC). The essentials:
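Proliferation as total protein: sulforhodamine B (0.1%) stain of TCA-fixed subconfluent human umbilical vein endothelial cells, absorbance 560 nm, 48 h after dosing. Activity fitted in both directions against DMSO baseline.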

The target in assay [5] is Peroxisome proliferator-activated receptor gamma (Homo sapiens) (UniProt P37231). Description: ATG_PPARg_TRANS: Attagene TRANS-FACTORIAL HepG2 Assay for human Peroxisome Proliferator-activated Receptor-gamma (PPARg) (AID 2283007; active means hit-call score of the fitted dose curve at least 0.9, where 1 is the maximum). The essentials: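 HepG2 cells are transiently transfected with GAL4-UAS reporter units driven by chimeric NR-Gal4 fusions and dosed for 24 h. Reporter mRNA is quantified by RT-PCR, 6-FAM labelling, HpaI digestion and capillary electrophoresis. Induction is scored against DMSO.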

For assay [6], the target named is Nuclear receptor subfamily 1 group I member 2 (Homo sapiens) (UniProt O75469). Description: ATG_PXR_TRANS: Attagene TRANS-FACTORIAL HepG2 Assay for human Pregnane X Receptor (PXR) (AID 2283008; active means hit-call score of the fitted dose curve at least 0.9, where 1 is the maximum). In outline: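 HepG2 transfected (FuGene 6) with GAL4-UAS reporter units + PXR-Gal4 chimera; dosed 24 h. Total RNA → oligo(dT) RT → PCR → 6-FAM primer extension → HpaI cut → CE. Gain-of-signal vs DMSO.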

The target of assay [7] is human RAR-related Orphan Receptor gamma (RORg), RORC (gene 6097) (UniProt P51449). Kind of assay: ATG_RORg_TRANS: Attagene TRANS-FACTORIAL HepG2 Assay for human RAR-related Orphan Receptor gamma (RORg) (AID 2283011; active means hit-call score of the fitted dose curve at least 0.9, where 1 is the maximum). The essentials: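 Chimeric RORg-Gal4 transactivation in transfected HepG2; 24 h exposure; RT-PCR/capillary electrophoresis readout of reporter mRNA, DMSO baseline.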

Assay [8] concerns the target Retinoic acid receptor RXR-alpha (Homo sapiens) (UniProt P19793). Kind of assay: ATG_RXRa_TRANS: Attagene TRANS-FACTORIAL HepG2 Assay for human Retinoid X Receptor alpha (RXRa) (AID 2283012; active means hit-call score of the fitted dose curve at least 0.9, where 1 is the maximum). The essentials:
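TRANS format reporting activity of exogenous RXRa-Gal4 chimera in transiently transfected HepG2, 24 h exposure. Reporter transcripts quantified by RT-PCR with capillary electrophoresis, with gain of signal scored relative to DMSO.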

Assay [9] deals with human Thyroid Receptor alpha (THRa1), THRA (gene 7067) (UniProt P10827). Description: ATG_THRa1_TRANS: Attagene TRANS-FACTORIAL HepG2 Assay for human Thyroid Receptor alpha (THRa1) (AID 2283014; active means hit-call score of the fitted dose curve at least 0.9, where 1 is the maximum). The essentials: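 Measured here is mRNA from a GAL4-UAS reporter in transfected HepG2 cells carrying a Gal4-fused receptor, 24 h post-dose. DMSO served as negative control and baseline.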

Read-out in assay [10]: E-selectin (Homo sapiens) (UniProt P16581)
Kind of assay: BSK_3C_Eselectin: BioMAP Diversity Plus: 3C Assay for Eselectin Biomarker Activity (AID 2283015).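 On outcome: cell surface E-selectin protein quantified by ELISA 24 h after dosing.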 The note with it: primary human endothelial cells (HUVEC); actives raise or lower the signal. In outline:
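Endpoint derived by bidirectional fitting against DMSO vehicle; signal is ELISA-detected E-selectin from primary HUVEC at 24 h post-dosing, with parallel SRB staining (0.1% SRB, 560 nm) flagging cytotoxicity.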

Read-out in assay [11]: Interleukin-1 alpha (IL1a), IL1A (gene 3552)
Kind of assay: BSK_BE3C_IL1a: BioMAP Diversity Plus: BE3C Assay for Interleukin-1 alpha (IL1a) Biomarker Activity (AID 2283016). The note with it: primary human bronchial epithelial cells; actives raise or lower the signal. In outline:
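IL-1a measured by ELISA after 24 h treatment of human primary bronchial epithelial cells, with gain or loss of signal fitted versus DMSO. Parallel cultures stained with SRB gauge overt cytotoxicity.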

Read-out in assay [12]: Monocyte Chemoattractant Protein-1 (MCP1), CCL2 (gene 6347)
Kind of assay: BSK_3C_MCP1: BioMAP Diversity Plus: 3C Assay for Monocyte Chemoattractant Protein-1 (MCP1) Biomarker Activity (AID 2283017). The note with it: primary human endothelial cells (HUVEC); actives raise or lower the signal. The essentials:
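Using human vascular primary endothelium, researchers measured MCP-1 by ELISA 24 h after treatment, with DMSO serving as negative control for bidirectional fitting.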

Read-out in assay [13]: Monocyte Chemoattractant Protein-1 (MCP1), CCL2 (gene 6347)
Kind of assay: BSK_4H_MCP1: BioMAP Diversity Plus: 4H Assay for Monocyte Chemoattractant Protein-1 (MCP1) Biomarker Activity (AID 2283018). The note with it: primary human endothelial cells (HUVEC); actives raise or lower the signal. In outline:
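ELISA of MCP-1 (CCL2) 24 h after chemical dosing of HUVEC in the BioMAP 4H system. Gain or loss versus DMSO fitted; parallel SRB staining (560 nm) tracked overt cytotoxicity.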

Read-out in assay [14]: Human Leukocyte Antigen - DR isotype (HLADR), HLA-DRA (gene 3122)
Kind of assay: BSK_3C_HLADR: BioMAP Diversity Plus: 3C Assay for Human Leukocyte Antigen - DR isotype (HLADR) Biomarker Activity (AID 2283019).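 On outcome: ELISA of cell-surface HLA-DR on HUVEC 24 h after dosing.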 The settings on record: primary human endothelial cells (HUVEC); actives raise or lower the signal. The essentials: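 Compound added to primary HUVEC cultures, 24 h incubation, then HLA-DR determined by ELISA; endpoint derived by bidirectional fitting relative to DMSO negative control.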

In assay [15] the target is human Peroxisome Proliferator-activated Receptor alpha (PPARa), PPARA (gene 5465) (UniProt Q07869). Kind of assay: ATG_PPARa_TRANS: Attagene TRANS-FACTORIAL HepG2 Assay for human Peroxisome Proliferator-activated Receptor alpha (PPARa) (AID 2283001; active means hit-call score of the fitted dose curve at least 0.9, where 1 is the maximum). In outline:
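Reporter transcripts quantified by RT-PCR plus capillary electrophoresis after 24 h treatment, fitted upward relative to DMSO. Cells: human HepG2 transiently carrying multiple GAL4-UAS reporter units driven by NR-Gal4 chimeras.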

Assay [16] deals with human RAR-related Orphan Receptor beta (RORb), RORB (gene 6096) (UniProt Q92753). Description: ATG_RORb_TRANS: Attagene TRANS-FACTORIAL HepG2 Assay for human RAR-related Orphan Receptor beta (RORb) (AID 2283010; active means hit-call score of the fitted dose curve at least 0.9, where 1 is the maximum). The essentials: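 Read-out is reporter mRNA induction, quantified by RT-PCR with fluorescent capillary electrophoresis, 24 h post-dose in transiently transfected HepG2 expressing exogenous NR-Gal4 chimera. Activity fitted upward versus DMSO.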

The target of assay [17] is human Retinoic Acid Receptor beta (RARb), RARB (gene 5915) (UniProt P10826). Kind of assay: ATG_RARb_TRANS: Attagene TRANS-FACTORIAL HepG2 Assay for human Retinoic Acid Receptor beta (AID 2283004; active means hit-call score of the fitted dose curve at least 0.9, where 1 is the maximum). The essentials:
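Fluorescent capillary-electrophoresis detection of GAL4-UAS reporter mRNA defines the endpoint, with induction over DMSO-treated wells scored as activity. Transiently transfected human hepatoma HepG2 cells expressing exogenous NR–Gal4 proteins are exposed to test chemicals for 24 h.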

Assay [18] has as its target human Retinoid X Receptor beta (RXRb), RXRB (gene 6257) (UniProt P28702). Kind of assay: ATG_RXRb_TRANS: Attagene TRANS-FACTORIAL HepG2 Assay for human Retinoid X Receptor beta (RXRb) (AID 2283013; active means hit-call score of the fitted dose curve at least 0.9, where 1 is the maximum). The essentials: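 Readout is reporter transcript induction after 24 h dosing. It is measured by RT-PCR of total RNA followed by fluorescent capillary electrophoresis. HepG2 liver cells carry transfected multiple reporter units driven by an exogenous RXRb-Gal4 fusion; activity is relative to DMSO.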

The target of assay [19] is human Retinoic Acid Receptor gamma (RARg), RARG (gene 5916) (UniProt P13631). Description: ATG_RARg_TRANS: Attagene TRANS-FACTORIAL HepG2 Assay for human Retinoic Acid Receptor gamma (RARg) (AID 2283009; active means hit-call score of the fitted dose curve at least 0.9, where 1 is the maximum). The essentials: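 Transactivation of exogenous RARg-Gal4 fusion measured as reporter transcript induction after 24 h in transfected HepG2 cells. RNA reverse-transcribed, amplified, fluorescently labeled and resolved by capillary electrophoresis; increase relative to DMSO.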
human Retinoic Acid Receptor gamma (RARg), RARG (gene 5916), sequence (P13631 whole entry, looked up, the tested form may be a part): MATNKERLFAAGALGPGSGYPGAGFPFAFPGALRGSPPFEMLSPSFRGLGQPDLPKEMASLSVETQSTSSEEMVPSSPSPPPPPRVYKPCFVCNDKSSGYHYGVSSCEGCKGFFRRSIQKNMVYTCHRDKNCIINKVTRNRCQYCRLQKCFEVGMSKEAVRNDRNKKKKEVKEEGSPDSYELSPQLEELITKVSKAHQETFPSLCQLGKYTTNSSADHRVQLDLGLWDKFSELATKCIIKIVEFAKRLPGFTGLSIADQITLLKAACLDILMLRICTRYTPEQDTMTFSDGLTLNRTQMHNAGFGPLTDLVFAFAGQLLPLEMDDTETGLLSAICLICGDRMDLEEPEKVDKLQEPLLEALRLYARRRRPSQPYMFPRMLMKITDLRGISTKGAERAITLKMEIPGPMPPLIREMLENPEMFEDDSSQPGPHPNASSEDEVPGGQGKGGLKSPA

Nuclear receptor subfamily 1 group I member 2 (Homo sapiens), sequence (O75469 whole entry, looked up, the tested form may be a part): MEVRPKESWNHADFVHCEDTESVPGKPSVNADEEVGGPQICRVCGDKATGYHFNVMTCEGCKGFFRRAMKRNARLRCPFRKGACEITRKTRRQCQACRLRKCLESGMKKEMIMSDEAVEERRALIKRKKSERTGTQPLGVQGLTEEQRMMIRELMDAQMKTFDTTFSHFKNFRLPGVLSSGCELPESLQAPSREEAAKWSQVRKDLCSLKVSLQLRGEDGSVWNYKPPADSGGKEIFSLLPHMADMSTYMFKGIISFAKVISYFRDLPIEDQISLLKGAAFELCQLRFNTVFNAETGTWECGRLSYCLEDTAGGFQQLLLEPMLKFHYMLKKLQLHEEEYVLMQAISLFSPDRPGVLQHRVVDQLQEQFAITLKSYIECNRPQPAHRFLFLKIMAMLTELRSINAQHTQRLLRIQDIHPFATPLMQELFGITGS
Retinoic acid receptor RXR-alpha (Homo sapiens), sequence (P19793 whole entry, looked up, the tested form may be a part): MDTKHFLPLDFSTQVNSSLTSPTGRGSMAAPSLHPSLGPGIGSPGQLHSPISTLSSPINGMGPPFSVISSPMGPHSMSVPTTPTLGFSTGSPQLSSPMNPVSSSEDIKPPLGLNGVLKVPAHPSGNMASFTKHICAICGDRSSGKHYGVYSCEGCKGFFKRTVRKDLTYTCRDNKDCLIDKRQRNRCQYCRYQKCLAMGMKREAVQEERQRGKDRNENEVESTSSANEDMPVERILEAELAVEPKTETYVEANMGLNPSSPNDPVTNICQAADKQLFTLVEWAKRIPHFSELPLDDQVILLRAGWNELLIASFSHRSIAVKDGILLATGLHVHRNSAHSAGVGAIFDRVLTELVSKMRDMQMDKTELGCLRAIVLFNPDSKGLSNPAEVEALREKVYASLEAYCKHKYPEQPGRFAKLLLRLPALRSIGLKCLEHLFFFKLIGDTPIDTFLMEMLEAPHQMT
human Thyroid Receptor alpha (THRa1), THRA (gene 7067), sequence (P10827 whole entry, looked up, the tested form may be a part): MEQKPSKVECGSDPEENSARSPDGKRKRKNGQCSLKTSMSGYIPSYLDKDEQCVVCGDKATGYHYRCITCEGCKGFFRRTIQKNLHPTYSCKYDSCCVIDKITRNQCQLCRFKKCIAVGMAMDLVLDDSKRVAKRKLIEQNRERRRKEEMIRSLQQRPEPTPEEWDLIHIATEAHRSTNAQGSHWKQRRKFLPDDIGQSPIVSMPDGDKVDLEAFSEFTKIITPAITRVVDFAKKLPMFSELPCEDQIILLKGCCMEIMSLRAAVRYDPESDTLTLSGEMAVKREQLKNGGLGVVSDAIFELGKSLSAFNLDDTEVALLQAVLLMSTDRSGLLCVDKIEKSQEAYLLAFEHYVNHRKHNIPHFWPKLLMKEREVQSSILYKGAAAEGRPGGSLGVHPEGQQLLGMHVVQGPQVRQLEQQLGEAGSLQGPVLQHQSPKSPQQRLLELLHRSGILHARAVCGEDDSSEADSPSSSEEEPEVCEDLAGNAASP
human RAR-related Orphan Receptor gamma (RORg), RORC (gene 6097), sequence (P51449 whole entry, looked up, the tested form may be a part): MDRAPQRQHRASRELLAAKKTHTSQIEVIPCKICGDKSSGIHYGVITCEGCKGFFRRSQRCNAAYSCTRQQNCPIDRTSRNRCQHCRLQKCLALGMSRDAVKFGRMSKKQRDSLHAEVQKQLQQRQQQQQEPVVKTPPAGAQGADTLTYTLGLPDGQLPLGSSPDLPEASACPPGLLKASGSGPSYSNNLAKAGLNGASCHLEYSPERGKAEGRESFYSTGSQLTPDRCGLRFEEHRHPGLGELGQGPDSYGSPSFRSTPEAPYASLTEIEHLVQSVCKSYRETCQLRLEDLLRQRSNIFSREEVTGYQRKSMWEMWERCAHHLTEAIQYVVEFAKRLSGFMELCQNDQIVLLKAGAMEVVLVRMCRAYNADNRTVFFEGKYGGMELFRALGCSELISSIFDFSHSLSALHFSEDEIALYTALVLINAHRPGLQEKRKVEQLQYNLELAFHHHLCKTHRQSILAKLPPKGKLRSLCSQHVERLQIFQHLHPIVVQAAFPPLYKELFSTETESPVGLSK
human Peroxisome Proliferator-activated Receptor delta (PPARd), PPARD (gene 5467), sequence (Q03181 whole entry, looked up): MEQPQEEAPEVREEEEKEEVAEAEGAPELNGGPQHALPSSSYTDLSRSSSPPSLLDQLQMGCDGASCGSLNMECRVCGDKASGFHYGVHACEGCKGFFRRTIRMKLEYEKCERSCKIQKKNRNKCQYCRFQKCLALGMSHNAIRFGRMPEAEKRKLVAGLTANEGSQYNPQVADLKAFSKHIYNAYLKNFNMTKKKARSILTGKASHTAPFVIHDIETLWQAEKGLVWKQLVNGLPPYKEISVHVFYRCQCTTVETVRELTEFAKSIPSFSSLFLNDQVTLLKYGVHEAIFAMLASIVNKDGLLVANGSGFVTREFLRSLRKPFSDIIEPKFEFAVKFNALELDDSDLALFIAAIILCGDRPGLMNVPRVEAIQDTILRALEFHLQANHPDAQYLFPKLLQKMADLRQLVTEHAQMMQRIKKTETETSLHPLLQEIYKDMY
human RAR-related Orphan Receptor beta (RORb), RORB (gene 6096), sequence (Q92753 whole entry, looked up, the tested form may be a part): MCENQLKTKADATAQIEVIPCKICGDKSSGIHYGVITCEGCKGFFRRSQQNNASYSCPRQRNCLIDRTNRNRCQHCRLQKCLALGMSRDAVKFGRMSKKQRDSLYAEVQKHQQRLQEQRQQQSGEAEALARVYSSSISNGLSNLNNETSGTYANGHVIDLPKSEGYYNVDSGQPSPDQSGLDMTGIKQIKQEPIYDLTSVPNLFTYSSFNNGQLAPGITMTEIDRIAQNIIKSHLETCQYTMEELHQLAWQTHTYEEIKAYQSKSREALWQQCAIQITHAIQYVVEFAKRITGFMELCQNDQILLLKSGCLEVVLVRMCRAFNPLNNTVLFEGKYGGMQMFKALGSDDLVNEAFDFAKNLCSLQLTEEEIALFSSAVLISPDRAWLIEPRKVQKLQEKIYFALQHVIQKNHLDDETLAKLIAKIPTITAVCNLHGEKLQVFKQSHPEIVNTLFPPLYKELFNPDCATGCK
Peroxisome proliferator-activated receptor gamma (Homo sapiens), sequence (P37231 whole entry, looked up, the tested form may be a part): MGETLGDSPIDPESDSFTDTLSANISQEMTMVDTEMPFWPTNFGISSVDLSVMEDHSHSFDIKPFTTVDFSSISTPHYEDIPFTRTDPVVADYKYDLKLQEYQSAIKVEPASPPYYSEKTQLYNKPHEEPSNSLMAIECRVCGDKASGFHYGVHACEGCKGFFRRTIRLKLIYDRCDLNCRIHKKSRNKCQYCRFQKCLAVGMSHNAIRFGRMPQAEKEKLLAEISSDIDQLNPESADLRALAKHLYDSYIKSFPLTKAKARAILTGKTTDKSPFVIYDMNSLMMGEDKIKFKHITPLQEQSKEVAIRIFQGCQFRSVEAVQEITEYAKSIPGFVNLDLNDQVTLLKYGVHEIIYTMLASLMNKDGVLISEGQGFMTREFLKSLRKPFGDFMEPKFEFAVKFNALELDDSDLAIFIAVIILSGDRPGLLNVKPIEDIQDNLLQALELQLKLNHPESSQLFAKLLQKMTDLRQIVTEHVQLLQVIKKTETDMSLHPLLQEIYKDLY
human Peroxisome Proliferator-activated Receptor alpha (PPARa), PPARA (gene 5465), sequence (Q07869 whole entry, looked up, the tested form may be a part): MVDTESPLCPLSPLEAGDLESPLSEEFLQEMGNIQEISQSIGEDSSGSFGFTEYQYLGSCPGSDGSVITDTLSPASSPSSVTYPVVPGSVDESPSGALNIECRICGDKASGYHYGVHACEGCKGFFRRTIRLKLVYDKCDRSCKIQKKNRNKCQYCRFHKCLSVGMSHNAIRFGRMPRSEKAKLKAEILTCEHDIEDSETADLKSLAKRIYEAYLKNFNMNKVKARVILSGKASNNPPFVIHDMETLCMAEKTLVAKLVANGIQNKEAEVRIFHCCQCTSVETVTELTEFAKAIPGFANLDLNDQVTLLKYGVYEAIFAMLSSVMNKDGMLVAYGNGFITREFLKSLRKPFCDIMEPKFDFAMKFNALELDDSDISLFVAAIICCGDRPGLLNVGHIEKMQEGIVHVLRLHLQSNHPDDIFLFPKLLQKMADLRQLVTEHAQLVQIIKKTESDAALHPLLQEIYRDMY
E-selectin (Homo sapiens), sequence (P16581 whole entry, looked up): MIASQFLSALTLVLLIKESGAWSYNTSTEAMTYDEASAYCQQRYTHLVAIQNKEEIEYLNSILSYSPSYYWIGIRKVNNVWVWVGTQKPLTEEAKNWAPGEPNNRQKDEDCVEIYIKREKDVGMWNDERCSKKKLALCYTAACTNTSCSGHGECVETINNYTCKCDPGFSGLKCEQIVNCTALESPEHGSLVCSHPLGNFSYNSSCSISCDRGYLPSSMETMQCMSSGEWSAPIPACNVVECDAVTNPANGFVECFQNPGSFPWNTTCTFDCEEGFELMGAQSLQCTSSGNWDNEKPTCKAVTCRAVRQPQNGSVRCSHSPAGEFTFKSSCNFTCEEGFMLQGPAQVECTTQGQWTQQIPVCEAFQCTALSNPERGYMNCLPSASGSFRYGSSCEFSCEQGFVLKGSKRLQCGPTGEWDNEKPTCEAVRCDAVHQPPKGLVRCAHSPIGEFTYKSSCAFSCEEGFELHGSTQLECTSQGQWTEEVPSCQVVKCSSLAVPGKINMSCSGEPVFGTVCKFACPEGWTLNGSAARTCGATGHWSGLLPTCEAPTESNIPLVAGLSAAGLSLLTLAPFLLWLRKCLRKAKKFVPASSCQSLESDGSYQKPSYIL

Regarding `CN(C)c1ccc(C(=C2C=CC(=[N+](C)C)C=C2)c2ccccc2)cc1`, the AC50 is 0.0082 µM (active) in assay [1]; 0.337 µM (active) in assay [3]; 0.0248 µM (active) in assay [4]; 1.75 µM (active) and 1.45 µM (active) in assay [5]; 3.02 µM (active) in assay [6]; 0.205 µM (active) in assay [10]. Moreover, the half-maximal activity concentration (AC50) in assay [11] is 0.214 µM (active); in assay [12], 0.0082 µM (active); in assay [13], 0.0192 µM (active); in assay [14], 0.0082 µM (active). Also, the outcome in assay [2], in assay [7], in assay [8] and in assay [9] was inactive.
Consider `NC(=NCCCCCCN=C(N)/N=C(\N)Nc1ccc(Cl)cc1)/N=C(\N)Nc1ccc(Cl)cc1`, for which the AC50 in [1] was 5.53 µM (active); in [3] it was 10.5 µM (active); in [4], 4.95 µM (active); in assay [5], 8.54 µM (active); in assay [9] it was 8.56 µM (active) and 6.83 µM (active); in assay [10], 7.27 µM (active). The AC50 in [11] is 4.74 µM (active); in [12], 5.59 µM (active); in assay [13], 1.47 µM (active); in assay [14], 4.82 µM (active). In addition, the result in assay [15], in assay [5], in [6], in [16], in assay [7] and in [8] was inactive. In assay [9], the outcome was inactive.
On to `OCC(F)(F)C(F)(F)C(F)(F)C(F)(F)C(F)(F)C(F)(F)C(F)(F)C(F)(F)C(F)(F)C(F)(F)C(F)(F)F`, for which the outcome in assay [1], in assay [2], in [3], in assay [17], in assay [5] and in [6] was inactive. The outcome in assay [16], in assay [7], in assay [8], in assay [18], in assay [10] and in [11] was inactive. For the same molecule, the outcome in assay [12], in assay [13] and in [14] was inactive. In [4], the AC50 was 141 nM (active) and 224 nM (active).
Consider `Clc1ccc(Nc2nnc(Cc3ccncc3)c3ccccc23)cc1`, for which the result in [1], in assay [2], in [3], in [4], in [19] and in assay [8] was inactive. The call in assay [9], in [12], in [13] and in [14] was inactive. The AC50 in [5] is 26.9 µM (active); in [6], 3.3 µM (active); in assay [10] it was 2.36 µM (active); in assay [11], 1.67 µM (active).
As for `Cc1ccc(N=Nc2c(O)ccc3ccccc23)c(C)c1`, the AC50 is 3.39 µM (active) in assay [1], 15 µM (active) in [4], 6.99 µM (active) in assay [5] and 14.8 µM (active) in [14]. Also, the molecule was classed as inactive in assay [15], in assay [2], in assay [3], in assay [17], in [19] and in assay [16]. In addition, the call in [18], in [9], in assay [10], in assay [11], in assay [12] and in assay [13] was inactive.
As to `CS(=O)(=O)c1ccc([C@@H](CC2CCCC2)C(=O)Nc2cnccn2)cc1Cl`, the result in assay [1], in [15], in assay [2], in [3], in [5] and in assay [8] was inactive. Also, the call in assay [9], in assay [10], in assay [11], in assay [12], in [13] and in assay [14] was inactive. Also, the results for the AC50 in assay [4] and in assay [6] were 31.6 µM (active) and 3.42 µM (active), respectively.
